Each structure is given as a SMILES string. Inconclusive results are not listed. Where a call stands in place of a potency, no number is given. Active and inactive are the calls of the source. Calls follow the shape of the dose curve; as a rule, active = well fitted inhibition curve with a large enough effect; inconclusive = small, poorly fitted or top-dose-only effect; inactive = flat fitted curve, though single readings scatter.

Here are results for 36 compounds from PubChem BioAssay (NCATS).

The experiment concerns Zika virus NS2B-NS3 protease. As to the kind of experiment: Primary screen GU AMC qHTS for Zika virus inhibitors (AID 1347154). Also: nearly all actives have a fitted effect of over 70% in size. As to conditions: Zika NS2B-NS3 unlinked protease, AMC fluorogenic substrate; series mostly up to 54.1 µM. In a few lines: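 Fluorogenic AMC-substrate cleavage by noncovalent NS2B-NS3 protease complex (25 nM, pH 8.0 Tris buffer with Tween 20) followed for 15 minutes at room temperature (~20% conversion). Percent inhibition from ex340/em450 signal change, fitted by 4-parameter Hill equation.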
In general terms: qHTS replaces the single test concentration by a dilution series.
With `NCCO`, the Potency entry was “inactive”. Take `O=c1cc(-c2ccccc2)oc2ccccc12`: the Potency entry was “inactive”. The same measure for `O=C(OCc1ccccc1)c1ccccc1`: “inactive”; for `Cc1c(Nc2ncccc2C(=O)O)cccc1C(F)(F)F`: “inactive”. For the compound `CN1CCc2ccccc2Cc2[nH]c3ccccc3c2CC1`, the Potency entry was “inactive”. Regarding `Nc1ccc(C(=O)O)c(O)c1`, the Potency entry is “inactive”. `O=C(CCN1CCN(CCO)CC1)N1c2ccccc2Sc2ccc(C(F)(F)F)cc21`: the Potency result was “inactive”. The same measure for `O=C(O)/C=C\C(=O)O`: “inactive”; for `Cc1ccc(C(=O)c2ccc(CC(=O)O)n2C)cc1`: “inactive”. In the case of `O=C(/C=C/c1ccccc1)NCCO`, the Potency entry is “inactive”.

On to `O=C(O)Cc1ccc(-c2ccccc2)cc1`, for which the Potency result was “inactive”. In the case of `Nc1nc2ccc([N+](=O)[O-])cc2s1`, the Potency result is “inactive”. The entry for `Cc1cc(O)c2ccccc2c1O` is “inactive”; for `O=C1CN(/N=C/c2ccc(-c3ccc([N+](=O)[O-])cc3)o2)C(=O)N1` it is “inactive”; for `O=c1[nH]c2ccccc2n1CCCN1CCN(C(c2ccccc2)c2ccccc2)CC1` it is “inactive”.

For the compound `N=C(N)N`, the Potency result was “inactive”. For the compound `S=c1[nH]c2ccccc2s1`, the Potency result is “inactive”. Consider `CO[C@@]1(NC(=O)Cc2cccs2)C(=O)N2C(C(=O)O)=C(COC(N)=O)CS[C@@H]21`, for which the Potency result is “inactive”. On to `CCCCCCCCCCCC(=O)[O][Sn]([CH2]CCC)([CH2]CCC)[O]C(=O)CCCCCCCCCCC`, for which the Potency result is “inactive”. In the case of `CC1(C)S[C@@H]2[C@H](NC(=O)[C@H](N)c3ccccc3)C(=O)N2[C@H]1C(=O)O`, the Potency result was “inactive”. For the compound `Nc1cc(-c2ccncc2)c[nH]c1=O`, the Potency result was “inactive”. With `Nc1c(CC(=O)O)cccc1C(=O)c1ccc(Br)cc1`, the Potency result is “inactive”. For `CCCCCCCCCCCCOCCO`, the Potency result is “inactive”. As for `CC(C(=O)O)c1ccc(C(=O)c2cccs2)cc1` (stereo unspecified), the Potency result was “inactive”. As to `Clc1ccccc1-c1nc(-c2ccncc2)no1`, the Potency result was “inactive”. Turning to `Cc1nc2ccccc2n1Cc1ccc(Cl)cc1`, the Potency result was “inactive”. As for `CCCCC1C(=O)N(c2ccccc2)N(c2ccc(O)cc2)C1=O` (stereo unspecified), the Potency result was “inactive”. Regarding `C=CCCCCCCCCC(=O)O`, the Potency entry is “inactive”. The entry for `COc1cc(NC(C)CCCN)c2ncccc2c1` (stereo unspecified) is “inactive”; for `c1ccc(CCNc2nc(-c3ccccc3)cs2)cc1` it is “inactive”.

Take `Cc1c(C(=O)O)c(O)cc2c1C(=O)c1c(O)c([C@@H]3O[C@H](CO)[C@@H](O)[C@H](O)[C@H]3O)c(O)c(O)c1C2=O`: the Potency entry is “inactive”. Regarding `CCCCCCCC/C=C/C(=O)O`, the Potency entry was “inactive”. Turning to `CNC(=O)c1c(I)c(NC(=O)CCCCC(=O)Nc2c(I)c(C(=O)O)c(I)c(C(=O)NC)c2I)c(I)c(C(=O)O)c1I`, the Potency result was “inactive”.

Turning to `COc1ccc(-c2cc(=S)ss2)cc1`, the Potency result is “inactive”. As to `O=C(O)Cc1ccc2c(c1)C(=O)c1ccccc1CO2`, the Potency entry was “inactive”. For the compound `O=C(Nc1ccc(C(=O)O)c(O)c1)c1ccccc1`, the Potency entry was “inactive”.
